# According to a collection of fitness landscapes (doi:10.1126/science.1257360):
# In all, about 140,000 sequences were measured (“enrichment ratio after two sorts for PhoP signalling”: median about 0, highest 2% from about 11 on). Only a selection was taken, and the highest values are over-represented in it overall.
# B1: PhoQ; a variant is named by its letters at X, in order, P23837 (parent)
# chain: MKKLLRLFFPLSLRVRFLLATAAVVLVLSLAYGMVALIGYSVSFDKTTFRLLRGESNLFYTLAKWENNKLHVELPENIDKQSPTMTLIYDENGQLLWAQRDVPWLMKMIQPDWLKSNGFHEIEADVNDTSLLLSGDHSIQQQLQEVREDDDDAEMTHSVAVNVYPATSRMPKLTIVVVDTIPVELKSSYMVWSWFIYVLSANLLLVIPLLWVAAWWSLRPIEALAKEVRELEEHNRELLNPATTRELTSLVRNLNRLLKSERERYDKYRTTLTDLTHSLKTPLXXLQXXLRSLRSEKMSVSDAEPVMLEQISRISQQIGYYLHRASMRGGTLLSRELHPVAPLLDNLTSALNKVYQRKGVNISLDISPEISFVGEQNDFVEVMGNVLDNACKYCLEFVEISARQTDEHLYIVVEDDGPGIPLSKREVIFDRGQRVDTLRPGQGVGLAVAREITEQYEGKIVAGESMLGGARMEVIFGRQHSAPKDE
# Variants of: B1
# Assay: enrichment ratio after two sorts for PhoP signalling (ratio (wild type AVST 3.29)); higher = more functional
# Details: with PhoP (E. coli)
row,Variant,enrichment ratio
1,FACS,≤ 0.25
2,ESAP,≤ 0.25
3,RPEH,≤ 0.25
4,QELI,≤ 0.25
5,TEGT,22.6
6,THGT,≤ 0.25
7,TELI,19.5
8,NHGT,≤ 0.25
9,MELI,6.46
10,ADTR,≤ 0.25
11,QRFP,≤ 0.25
12,VSPY,≤ 0.25
13,KAWC,≤ 0.25
14,WIWC,≤ 0.25
15,QRWC,≤ 0.25
16,KSWC,≤ 0.25
17,TSWC,17.5
18,QPWC,≤ 0.25
19,QFWC,17.1
20,TGWC,13.8
21,MMWC,≤ 0.25
22,LCWC,≤ 0.25
23,TAWC,11.3
24,YAWC,≤ 0.25
25,NPNK,≤ 0.25

row,Variant,enrichment ratio
1,MMHM,≤ 0.25
2,SCKK,≤ 0.25
3,TYID,≤ 0.25
4,LNTD,≤ 0.25
5,IKRA,≤ 0.25
6,QRQH,≤ 0.25
7,NYNA,≤ 0.25
8,MFGV,≤ 0.25
9,TQWC,29.7
10,HPWC,≤ 0.25
11,LNWC,≤ 0.25
12,NRWC,≤ 0.25
13,TNWC,≤ 0.25
14,NQWC,≤ 0.25
15,NEWC,≤ 0.25
16,MNWC,11.8
17,TEWC,33.2
18,FYWP,≤ 0.25
19,RAPP,≤ 0.25
20,TIYT,2.66
21,HIYY,≤ 0.25
22,IYRV,≤ 0.25
23,SKMA,3.27
24,WRFK,≤ 0.25
25,DFPC,≤ 0.25

row,Variant,enrichment ratio
1,YMWR,≤ 0.25
2,YTAI,≤ 0.25
3,QAAI,12.7
4,TPAI,≤ 0.25
5,MTAI,17.8
6,QPAI,≤ 0.25
7,MKAI,≤ 0.25
8,GKTK,≤ 0.25
9,YGMR,≤ 0.25
10,ACFV,≤ 0.25
11,YCLM,14.9
12,ISWM,≤ 0.25
13,FCLM,12.7
14,HMGM,≤ 0.25
15,KCLM,≤ 0.25
16,HMTM,11.7
17,FVLM,8.14
18,IALM,6.67
19,HMPM,≤ 0.25
20,YYLM,≤ 0.25
21,YCWM,≤ 0.25
22,ISLM,12.9
23,QYLA,≤ 0.25
24,RGIA,≤ 0.25
25,WTPQ,≤ 0.25

row,Variant,enrichment ratio
1,MDVM,8.67
2,PTAN,≤ 0.25
3,QCEP,≤ 0.25
4,CALR,≤ 0.25
5,WMFY,≤ 0.25
6,IQQW,≤ 0.25
7,VWEW,≤ 0.25
8,HMQF,≤ 0.25
9,YSKM,≤ 0.25
10,WFWG,≤ 0.25
11,GVAV,≤ 0.25
12,TSLM,16.7
13,HSLA,≤ 0.25
14,HSFM,≤ 0.25
15,SYLM,≤ 0.25
16,SSLM,17.1
17,HSLM,22.1
18,KSLM,≤ 0.25
19,FSLM,19.2
20,FFLM,≤ 0.25
21,FQLM,1.74
22,NSLM,7.81
23,QNNM,≤ 0.25
24,YPIG,≤ 0.25
25,PMYL,≤ 0.25

row,Variant,enrichment ratio
1,WVSG,≤ 0.25
2,GGKL,≤ 0.25
3,LPCH,≤ 0.25
4,RYCQ,≤ 0.25
5,FALM,17
6,MALM,9.02
7,FAPM,0.451
8,HSWM,≤ 0.25
9,HSTM,13.1
10,HSCK,≤ 0.25
11,AEWY,6.65
12,FPSQ,≤ 0.25
13,YFHS,≤ 0.25
14,HESK,≤ 0.25
15,QHDS,29.2
16,QHRM,≤ 0.25
17,QHDK,≤ 0.25
18,NHDI,≤ 0.25
19,THDI,≤ 0.25
20,PHDG,≤ 0.25
21,QHDA,10.1
22,QHDG,110
23,THDG,≤ 0.25
24,QHGM,≤ 0.25
25,QHDM,19.5

row,Variant,enrichment ratio
1,QHDI,19.6
2,LMVM,≤ 0.25
3,EFMR,≤ 0.25
4,LCAK,≤ 0.25
5,IKYG,≤ 0.25
6,AISC,9.79
7,SAFV,≤ 0.25
8,AGNI,≤ 0.25
9,PWYG,≤ 0.25
10,YQNA,14.6
11,WQLM,15.8
12,YQNS,≤ 0.25
13,YQLM,17.7
14,WEGM,≤ 0.25
15,WILM,≤ 0.25
16,YQWM,≤ 0.25
17,WELF,≤ 0.25
18,YQNY,≤ 0.25
19,YQLA,≤ 0.25
20,WFLM,≤ 0.25
21,WELM,17.4
22,QISH,7.86
23,FCVP,≤ 0.25
24,NSRA,0.539
25,NGWY,≤ 0.25

row,Variant,enrichment ratio
1,VQWA,≤ 0.25
2,EQLM,≤ 0.25
3,KYLM,≤ 0.25
4,DPLM,≤ 0.25
5,TQLM,22.7
6,SQLM,21.3
7,NQLM,6.38
8,MPQH,≤ 0.25
9,KFKS,≤ 0.25
10,TDIN,≤ 0.25
11,LAGL,≤ 0.25
12,SWST,≤ 0.25
13,DQAN,≤ 0.25
14,AMCY,25.2
15,NHCY,≤ 0.25
16,NMCY,≤ 0.25
17,VLCY,≤ 0.25
18,AHCY,12.7
19,THCY,1.87
20,SYHH,0.299
21,IIEM,≤ 0.25
22,KTPQ,≤ 0.25
23,MTSW,≤ 0.25
24,AFCE,≤ 0.25
25,AFAG,≤ 0.25

row,Variant,enrichment ratio
1,AFMG,19.5
2,AFVG,4.66
3,AFCI,≤ 0.25
4,AFCG,11.4
5,SDVD,≤ 0.25
6,FQFY,≤ 0.25
7,YCFT,≤ 0.25
8,QDDD,≤ 0.25
9,NLAY,≤ 0.25
10,GAMS,≤ 0.25
11,TPSS,≤ 0.25
12,MNLA,≤ 0.25
13,KCLC,≤ 0.25
14,GNLC,4.14
15,MNLC,11.7
16,MCLC,1.65
17,TNLC,13.5
18,RMKH,≤ 0.25
19,FPFY,≤ 0.25
20,FYFF,≤ 0.25
